Assay outcomes from PubChem.
A selection: hits, their analogues and other compounds. The true share with any hit is near 21%.
ClpP mod = qHTS Assay for Activators of ClpP | ATP-dependent Clp protease proteolytic subunit (Bacillus subtilis (strain 168)), P80244 | purified B. subtilis ClpP, FRET peptide cleavage, 20 min | Potency, µM (series often up to 57.5 µM), inactives show at the top dose activity change, negative = active | actives 1.9% (n = 340,000); active means well fitted falling curve with a large enough effect; inconclusive means small, poorly fitted or top-dose-only effect; inactive means no such curve, though single readings can be large or run the other way; further: potency means the concentration at half of the fitted maximal effect; the source files actives as falling curves though it sought activators and does not explain the sign; nearly all actives have a fitted effect of over 65% in size
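Purified B. subtilis ClpP, 10 microg/mL final in Tris/HCl pH8 with KCl, BSA, glycerol and Tween-20, cleaved an Abz/nitrotyrosine-quenched decapeptide. Fluorescence (ex 320, em 430) was read at 0 and 20 min at room temperature. Delta was normalized to 5.8 microM ADEP and DMSO/no-enzyme controls.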
D3 antag = antagonists of human D3 dopamine receptor. actives 2.5% (n = 360,000). D3R cells, DiscoveRx beta-arrestin luminescence, antagonist mode; hits give low values. P35462. max response, negative = inhibition, %; in the data active means max response below about -50%; inconclusive means no clear call, values can overlap the other calls; further: on the % scale 0 is the no-effect control and ±100 the full control effect
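Cells expressing the human receptor were seeded at 1500 cells/well, incubated overnight at 37 degrees C in 5% CO2, then exposed to library compounds with dopamine controls for 90 minutes at 37 degrees C before luminescent detection.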
TDP1 cell noCPT = qHTS for Inhibitors of human tyrosyl-DNA phosphodiesterase 1 (TDP1): qHTS in cells in absence of CPT; DT40 Tdp1-/- hTDP1 cells, no CPT, ATP luminescence, 48 h; Potency, µM (top dose mostly 46.2 µM), for the others: top-dose activity change, negative = growth inhibition, actives largely listed as inhibitors; actives 15% (n = 420,000); further: potency means the concentration at half of the fitted maximal effect; on the % scale 0 is the no-effect control and ±100 the full control effect; nearly all actives have a fitted effect of over 55% in size
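Growth kinetics read by CellTiter-Glo luminescence after ≥48 hr at 37 °C. Cells: DT40 Tdp1-/- stably carrying human TDP1, 400 per well, compound exposure in the absence of CPT (DMSO vehicle).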
DT40 TDP1 CPT = DT40-hTDP1 cell growth loss with CPT. chicken DT40 Tdp1-/-;hTDP1 cells + 20 nM CPT, ATP luminescence, 48 h. Potency, µM (titrated, usually from 46.2 µM), without a hit: top-dose activity change, negative = growth inhibition, actives largely listed as inhibitors. actives 12% (n = 420,000); further: potency means the concentration at half of the fitted maximal effect; on the % scale 0 is the no-effect control and ±100 the full control effect; nearly all actives have a fitted effect of over 55% in size
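Cell growth measured by CellTiter-Glo luminescence after a minimum 48 h, 37 C compound exposure with 20 nM CPT in Tdp1-knockout DT40 cells stably expressing hTDP1, seeded 400/well; qHTS titration format.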
D3 ag = D3 dopamine receptor (human) agonism | actives 0.58% (n = 410,000) | max activation, % | D3R DiscoveRx beta-arrestin cells, luminescence, 90 min; in the data active means max activation above about 30%; further: 0% is about no effect
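Agonist-mode cell screen: cells plated at 1500/well and incubated overnight at 37 °C, then exposed to library compounds for 90 min at 37 °C. Detection reagent was added for 30–60 min at room temperature, and luminescence was read.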
IL-1B inflam inh = blocks inflammasome-driven IL-1 beta release | activity change, % at 57.5 µM | THP-1 LPS/ATP IL-1B secretion, AlphaLISA, 16 h; hits give low values | AID 743279 | actives 4.7% (n = 360,000); in the data active means activity change below about -50%; inconclusive means mostly about -30% to -49%; further: on the % scale 0 is the no-effect control and ±100 the full control effect
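THP-1 cells pretreated 1 hr with compounds (up to 57.5 uM final), then stimulated with LPS (250 ng/mL final) plus ATP (1.25 mM final); secreted IL-1B measured by AlphaLISA after 16 hr, decreased signal indicating inhibition.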
Numbers without * were called inactive; ? = inconclusive; . = not tested or not shown; [ ] = dose if it differs, or a comment. Unless noted, the call rests on the fitted dose curve; in most records, active means well fitted inhibition curve with a large enough effect; inconclusive means small, poorly fitted or top-dose-only effect; inactive means flat fitted curve, though single readings scatter.

SMILES	ClpP mod	D3 antag	TDP1 cell noCPT	DT40 TDP1 CPT	D3 ag	IL-1B inflam inh
O=C(CN1CCC(Cc2ccccc2)CC1)NC(=O)NCc1ccccc1	0.2%	-20.3	-23.1%	-3.3%	-14.0	-51.8*
Cn1cccc1C(=O)NC(=O)COC(=O)CCNS(=O)(=O)c1ccc(Cl)cc1	-3.4%	0.8	10.0%	-17.5%	7.3	13.1
Cc1ccccc1-c1noc(-c2ccc(N3CCN(c4ccccc4)CC3)c([N+](=O)[O-])c2)n1	0.0%	.	?	?	-7.4	.
COc1cccc(C(=O)C2CCCN(Cc3cccn3-c3ccccn3)C2)c1 (centres undefined)	.	-20.6	18.4µM*	?	-7.7	?
O=C(C1CCCCN1S(=O)(=O)c1ccccc1)N1CCN(C(c2ccccc2)c2ccccc2)CC1 (centres undefined)	-1.1%	-2.8	20.6µM*	23.1µM*	-22.4	11.5
CCCN(CC(=O)Nc1ccccc1OC)C(=O)CN1C(=O)NC(C)(C)C1=O	1.4%	-20.5	-22.5%	6.3%	-5.6	14.7
Cc1ccc(NC2=NCC(Cc3ccc(Br)cc3)S2)cc1 (centres undefined)	.	7.0	?	?	-2.5	-96.2*
Cc1onc(-c2ccccc2)c1C(=O)NC(=S)NNC(=O)c1cc(-c2ccc(F)cc2)n[nH]1	.	-6.6	20.6µM*	?	10.7	2.6
Nc1cc(=O)[nH]c(SCC(=O)c2ccc(O)cc2O)n1	.	4.2	0.9%	-0.3%	9.9	22.7
COc1ccc(S(=O)(=O)N(C)C[C@H]2Oc3c(NC(=O)C4CCCCC4)cccc3C(=O)N([C@H](C)CO)C[C@@H]2C)cc1	0.9%	-18.2	23.1µM*	?	-18.9	-21.0
COc1ccc(-c2nc3sc(CCNC(=O)c4ccccc4C)c(C)n3n2)cc1	0.2%	.	?	?	9.5	.
COc1ccc(/C=C/c2nc(-c3ccccc3)cc(=O)[nH]2)cc1	.	18.4	-27.3%	-4.7%	0.7	-5.4
COc1ccccc1NC(=O)Cn1cc(C(=O)C2CC2)c2ccccc21	-2.3%	4.4	-24.4%	-2.6%	0.3	-2.4
NC1=NS(=O)(=O)NC1c1ccc(Br)cc1 (centres undefined)	.	-1.5	-23.3%	-5.7%	16.4	8.7
O=C(Cc1ccc([N+](=O)[O-])cc1)Nc1ccc2c(c1)CCC2	.	-20.1	-4.5%	-6.3%	-9.3	-7.9
O=C(c1ccc([N+](=O)[O-])o1)N1CCOCC1	.	-6.3	?	-6.1%	3.4	0.0
CC(C)CN1C(=O)NC(NC(=O)c2ccco2)(C(F)(F)F)C1=O (centres undefined)	0.4%	2.3	-24.1%	3.6%	1.4	10.8
O=S(=O)(c1ccccc1)N1CCC2(CCCN(c3ccccc3)C2)CC1	.	.	?	6.4%	.	.
CC(C)Cn1c(C(C)C)nc([N+](=O)[O-])c1S(=O)(=O)c1ccc(F)cc1	0.2%	-16.8	3.26µM*	2.31µM*	-1.7	-89.2*
O=C(CN(Cc1ccccc1)S(=O)(=O)c1ccc2c(c1)OCCO2)N/N=C/c1ccc(F)cc1	-1.1%	-18.1	-19.5%	-26.5%	-8.6	-56.0*
Clc1ccc(-c2nc3c4ccccc4ccn3c2Cc2ccsc2)cc1	?	-13.5	10.3µM*	10.3µM*	-13.8	23.9
Cc1ccc(-n2nnnc2SCc2nc3sc(C)c(C)c3c(=O)[nH]2)cc1	3.55µM*	?	?	?	6.7	5.3
COc1ccc(-c2nc3ccc(C4=NNC(=O)CC4C)cc3[nH]2)cc1 (centres undefined)	.	.	13.3µM*	?	-1.7	.
COc1ccccc1CCn1cnc(C)c1CC(C)C	-3.5%	-77.9*	6.51µM*	11.6µM*	-18.0	3.6
COc1cc(C(=O)NCCCc2nc3ccccc3n2CC(C)C)cc(OC)c1OC	-1.6%	.	?	20.6µM*	-3.4	.
SMILES	ClpP mod	D3 antag	TDP1 cell noCPT	DT40 TDP1 CPT	D3 ag	IL-1B inflam inh
CCc1nnc(NC(=O)c2ccc(-c3ccccc3F)o2)s1	.	-13.2	18.2%	18.1%	0.6	0.0
CN1CCN(c2ccc(CNC(=O)c3cccc4c(-c5ccc(F)c(F)c5)coc34)cc2)CC1	-0.5%	-83.1*	?	?	-14.5	-10.9
CC(C)(CO)NC(=O)c1cnn(-c2ncc3c(n2)-c2ccccc2CC3)c1C1CC1	.	.	-24.7%	5.8%[9.04 µM]	.	.
Cc1ccc2nc(Cl)c(C3CC(c4cccs4)=NN3C(=O)CCCC(=O)O)cc2c1 (centres undefined)	.	12.1	8.2µM*	-18.5%	31.5*	28.7
COc1ccc(CN2CCNC(=O)C2CC(=O)NC2CCCCCC2)c(F)c1 (centres undefined)	-5.4%	-69.2*	-13.8%	-2.9%	-25.0	-9.2
COc1ccc(-c2cn[nH]c2-c2ccc(OCc3ccc([N+](=O)[O-])cc3)cc2O)cc1	-5.0%	-13.1	16.4µM*	?	1.6	-55.6*
CC1=C(C(=O)N2CCCCCC2)CC(CC(=O)NC(c2ccccc2)c2ccccc2)C(=O)N1Cc1ccccc1 (centres undefined)	-2.1%	-17.4	?	?	-11.0	?
CC(O)CNCCNCc1cccs1 (centres undefined)	1.0%	-5.0	-0.7%	7.5%	-0.4	40.3
COc1ccc(-c2cc3nc(C)cc(NCCO)n3n2)cc1	?	-25.4	-5.0%	-34.3%	-10.9	-23.0
Cc1csc2ncnc(N3CCN(C(=O)Nc4ccc(OC(F)(F)F)cc4)CC3)c12	0.5%	8.3	5.8µM*	10.3µM*	3.0	-70.8*
N#Cc1ccc(-c2ccc3c(c2)OCO3)nc1SCC(=O)OCc1ccccc1	2.51µM*	21.1	-28.1%	1.3%	-6.7	29.0
CCN=C1SC(CC(=O)Nc2ccccc2)C(=O)N1CC (centres undefined)	2.3%	31.1	-13.5%	-7.5%	2.2	-2.7
COc1ccc(C(=O)CN2C(=O)N(c3cc(C)ccc3C)S(=O)(=O)c3ccccc32)cc1	-0.5%	.	-17.8%	-3.6%	-0.7	.
CCOC(=O)N1CCc2c(sc(NCc3cccc(F)c3)c2C(=O)Nc2ccc(OC)cc2)C1	-1.8%	.	16.4µM*	?	9.0	.
CC(C)(C)OC(=O)CNC(=O)c1nc[nH]c1C(=O)NCc1ccc(CNC(=O)OC(C)(C)C)cc1	0.6%	8.8	14.6µM*	18.4µM*	19.8	3.6
